Screens deposited in PubChem by National Center for Advancing Translational Sciences (NCATS).
A selection: hits, their analogues and other compounds. The true share with any hit is near 4.7%.
D1 antagonist – human D1 dopamine receptor antagonism; activity change, negative = inhibition, % at 10 µM; HEK293 TREx D1 cells, calcium flux, dopamine EC80; stronger effect = lower value; 360,000 tested, 3.2% active; P21728; in the data active means activity change below about -30%
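Allosteric or orthosteric antagonism assessed as attenuation of the calcium response to EC80 dopamine, added 180 s after compound, in induced HEK293 Trex D1 cells loaded with no-wash calcium dye.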
TRHR ag – activates the human TRH receptor | P34981 | TRHR cells, calcium flux fluo-8, FDSS agonist mode | activation, % at 2 µM | 360,000 tested, 0.18% active
Target sequence (P34981 whole entry, looked up): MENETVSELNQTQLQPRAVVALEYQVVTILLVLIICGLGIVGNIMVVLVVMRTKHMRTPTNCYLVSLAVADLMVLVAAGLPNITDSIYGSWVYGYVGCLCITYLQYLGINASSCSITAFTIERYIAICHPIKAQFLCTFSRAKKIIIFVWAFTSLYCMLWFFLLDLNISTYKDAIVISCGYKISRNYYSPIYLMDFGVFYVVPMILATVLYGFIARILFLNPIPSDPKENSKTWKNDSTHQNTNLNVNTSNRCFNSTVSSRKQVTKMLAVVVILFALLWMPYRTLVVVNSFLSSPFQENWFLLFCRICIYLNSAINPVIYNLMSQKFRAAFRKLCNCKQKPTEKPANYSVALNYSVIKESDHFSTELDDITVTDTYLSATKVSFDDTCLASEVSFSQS
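Steps: seed TRHR cells overnight; add fluo-8 no-wash Ca dye, RT 30 min–1.5 h; record 10 s baseline; pin-transfer compounds; monitor fluorescence 1 cycle/s for the agonist window. Calcium increases flag candidate agonists.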
D1 PAM – enhances dopamine response at the human D1 receptor | P21728 | HEK293 TREx D1 cells, calcium flux, dopamine EC20 potentiation | potentiation, % at 10 µM | 360,000 tested, 0.036% active; in the data active means potentiation above about 30%
D1 agonist – activates the human D1 dopamine receptor | AID 504660 | activation, % at 2 µM | P21728 | 360,000 tested, 1% active | HEK293 T-REx D1 cells, calcium flux, agonist mode
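Inducible HEK293 T-REx D1 cells, force-coupled to calcium signalling, were plated at 4000 cells/well with tetracycline and held overnight at 30 C. After no-wash calcium dye loading, compound-evoked calcium rise over 180 s flagged agonists.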
TRHR PAM – allosterically enhances the human TRH receptor; P34981; TRHR cells, fluo-8 calcium fluorescence, EC20 TRH enhancement; 360,000 tested, 0.66% active; enhancement, % at 2 µM; in the data active means enhancement above about 30%
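TRHR-expressing cells loaded with fluo-8 calcium dye were read kinetically (ex 480/em 530) during compound addition, then stimulated with an EC20 of TRH (10 nM final). Enhancement of the Gq-mediated intracellular calcium response was scored.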
Hits are given with their value; i = inactive; nt = no result given. Unless noted, no stated cut-off is given here; in the data, active means activation above about 30%; inactive means the rest.

SMILES | D1 antagonist | TRHR ag | D1 PAM | D1 agonist | TRHR PAM
COc1ccc(NC(=O)CSc2nnc(Cc3cccn3C)n2-c2ccc(F)cc2)cc1OC | -45 | i | i | i | i
Nc1nc(Nc2ccccc2)nc(NCc2ccco2)c1[N+](=O)[O-] | i | i | i | i | i
COc1ccc(S(=O)(=O)NCc2cccnc2)cc1Br | -32 | i | i | i | i
O=C(COC(=O)CCOc1ccccc1)Nc1ncc(Cl)cc1Cl | -60 | i | i | i | i
Cc1cc(C(=O)CN2C(=O)NC(C)(c3cccc(Br)c3)C2=O)c(C)n1Cc1ccco1 (centres undefined) | -37 | i | i | i | i
COC(=O)c1ccc(C2c3c(-c4ccccc4O)n[nH]c3C(=O)N2Cc2cccnc2)cc1 (centres undefined) | i | i | i | i | i
COC(=O)c1ccc(NC(=S)N2CCN(Cc3ccccc3)CC2)cc1 | -43 | i | i | i | i
O=C(CN1CCC(n2nnc3cc(F)ccc32)CC1)NC1CC1 | -49 | i | i | i | i
COc1ccc(CCNC(=O)C(=O)NCC(c2cccs2)S(=O)(=O)c2ccccc2)cc1 (centres undefined) | nt | i | i | i | i
O=[N+]([O-])c1ccc(N=Cc2sc3ccccc3c2O)cc1 | i | i | i | 32 | i
CCOC(=O)CN1C(=O)NC2NC(=O)NC21 (centres undefined) | i | i | i | i | i
COc1ccc(CCNC(=O)CC2SC(=NCc3ccccc3OC)NC2=O)cc1 (centres undefined) | i | i | i | i | i
COc1cc(C(=S)N2CCCCC2)ccc1OCC(=O)Nc1ccccc1Cl | i | i | i | i | i
CC(C)c1ccc(S(=O)(=O)N2CCN(C(=O)c3ccncc3)CC2)cc1 | -31 | i | nt | i | i
Cc1ccc(C(=O)CSC2=C(C#N)C(c3ccco3)C3=C(CCCC3=O)N2)cc1 (centres undefined) | -37 | i | i | i | i
CN(C)CC/C=C1/c2ccccc2Sc2ccc(Cl)cc21 | -95.9 | i | i | i | i
OCCNCc1ccc(OCc2ccc(Cl)cc2Cl)cc1 | i | i | i | i | i
Cc1cc(C)c(NC(=O)C(C)n2c(=O)c(C(F)(F)F)nc3ccccc32)c(C)c1 (centres undefined) | i | i | i | i | i
Cc1ccc(S(=O)(=O)Nc2nc3ccccc3nc2Nc2cccc(S(=O)(=O)N3CCCC3)c2)cc1 | -39.4 | i | i | i | i
Cc1ccc(S(=O)(=O)NCCC(=O)O)cc1 | i | i | i | i | i
Cc1ccc(CCNC(=O)c2ccc3c(Cl)c4c(nc3c2)CCCC4)cc1 | i | i | i | i | i
Cc1cc(=O)oc(C)c1C(=O)OC(C(=O)c1ccccc1)c1ccccc1 (centres undefined) | -42 | i | i | i | i
Cn1cc(S(=O)(=O)N2CCCC2)cc1C(=O)Nc1ccc(C(F)(F)F)cc1 | i | i | i | 33.2 | i
COc1ccc(C2=NN(CCC(=O)NC3CCCCCC3)C(=O)CC2)cc1 | -32.9 | i | i | i | i
C=CCC1S/C(=N/N=C/c2cccs2)NC1=O (centres undefined) | i | i | i | i | i
SMILES | D1 antagonist | TRHR ag | D1 PAM | D1 agonist | TRHR PAM
COc1ccccc1Nc1c2c(nc3ccccc13)CCC2 | -38 | i | i | i | i
Cc1ccc(-c2nc(N)sc2CC(=O)OCC(=O)NC2CCCC(C)C2C)cc1 (centres undefined) | -41 | i | i | i | i
O=C(COC(=O)CC1CCCCC1)Nc1c(Cl)cccc1Cl | i | i | i | i | i
CCN(CC)S(=O)(=O)c1ccc(C(=O)N2CCN(CCN3C(=O)c4cccc5cccc(c45)C3=O)CC2)cc1 | i | i | i | i | i
CCO[C@@H]1OC(C(=O)N2CCN(C)CC2)=C[C@H](C2CCCCC2)[C@H]1CCCO | i | i | i | i | i
O=[N+]([O-])c1ccc(O)c(C2=NNC(c3ccccc3F)C2)c1 (centres undefined) | -32.9 | i | i | i | i
O=C(CCCn1nnnc1CN1CCOCC1)N1CCC(c2ccccc2F)C1 (centres undefined) | i | i | i | i | i
Cc1ccc2sc(N(CCCN(C)C)C(=O)c3ccco3)nc2c1C | i | i | i | i | i
Nc1nc2ccccc2cc1-c1cccs1 | -60 | i | i | i | i
Cc1c(C(=O)NCc2ccccc2CN2CCCC2)oc2ccccc12 | -43 | i | i | i | i
O=C(NCc1ccccc1)c1nc(S(=O)(=O)Cc2ccc(F)cc2)ncc1Cl | -46 | i | i | i | i
CCOc1ccc(NC(=O)Nc2cc(OCC(F)(F)F)cc(OCC(F)(F)F)c2)cc1 | -37 | i | i | i | i
Cc1ccc2c(c1)C1CN(C)CCC1N2C(=O)c1ccc(Cl)c(S(=O)(=O)N2CCOCC2)c1 (centres undefined) | -44.9 | i | i | i | i
Cc1oc(-c2ccc(Cl)cc2)nc1CN1CCC(C(=O)NCCCN2CCCC(C)C2)CC1 (centres undefined) | -30 | i | i | i | i
CCN(C(=O)C1CCN(c2ncnc3c2nc2n3CCCCC2)CC1)c1cccc(Cl)c1 | i | i | i | i | i
Cc1c(NC(=O)CN2CCN(c3ccc(O)cc3)CC2)c(=O)n(-c2ccccc2)n1C | i | i | i | i | i
COc1cc(/C=C2\C(=N)N3N=C(S(C)(=O)=O)SC3=NC2=O)ccc1OCCOc1ccccc1C | i | i | i | i | 35
CCOC(=O)c1ccc(NC(=O)C(C)NS(=O)(=O)c2ccc(OC)cc2)cc1 (centres undefined) | i | i | i | i | i
O=C(Cn1c(=O)nc(-c2ccccc2)c2ccccc21)NCCCc1ccccc1 | i | i | i | i | i
N#Cc1ccc2c(c1)C[C@]1(c3ccsc3)OC3=C(C(=O)OC4(CCCCC4)C3)C2O1 | -32.0 | i | i | i | i
COc1ccc(C(=O)CSc2nnc(Cn3cnc4ccccc43)o2)cc1 | -34 | i | i | i | i
CCN(CC)C(=O)C[n+]1cccc(C(N)=O)c1 | -31.0 | i | i | i | i
Cc1ccc(C(=O)Cn2cnc3ccccc3c2=O)cc1C | i | i | i | 43 | i
COc1ccc(NC(=O)N2CCN(c3cccc(C(F)(F)F)c3)CC2)cc1OC | i | i | i | i | i
Cc1ccc(C(=O)C[n+]2cccc(C(N)=O)c2)cc1 | i | i | i | i | i
SMILES | D1 antagonist | TRHR ag | D1 PAM | D1 agonist | TRHR PAM
COc1ccc(CCNC(=O)Cn2nnc(C(=O)Nc3cccc(C)c3C)c2N)cc1OC | i | i | i | i | i
Cc1cc(-n2c(SCC(=O)NCc3cccs3)nc3n[nH]c(C)c3c2=N)ccc1Cl | -42.0 | i | i | i | i
CCOC(=O)CCCCN(Cc1ccccc1F)S(=O)(=O)c1ccc(F)c(C(=O)Nc2cc(Cl)cc(Cl)c2)c1 | i | i | i | 32 | i
CC(NC(=O)Cn1c(-c2cccs2)cc2cc(F)ccc21)c1ccccc1 (centres undefined) | i | i | i | i | i
CCOC(=O)C1=C(O)/C(=C\c2ccc(CNS(=O)(=O)c3ccc(Br)cc3)o2)N=C1C | i | i | i | i | i
O=C(Nc1cccc(S(=O)(=O)NC2=NCCC2)c1)c1cnc(Cl)c(Cl)c1 | i | i | nt | i | i
Fc1ccccc1-c1nc(NC2CCCC2)c2ccccc2n1 | i | i | i | i | i
CCN(c1ccccc1)S(=O)(=O)c1ccc(Cl)c(C(=O)OCC(=O)NC(=O)C(C)C)c1 | -34 | i | i | i | i
